HPGD block = qHTS Assay for Inhibitors of HPGD (15-Hydroxyprostaglandin Dehydrogenase); 15-hydroxyprostaglandin dehydrogenase [NAD(+)] (Homo sapiens), P15428; purified HPGD, NADH fluorescence kinetic, PGE2 substrate; Potency, µM, without a hit: at the top dose activity change, negative = inhibition, hits mostly inhibitors; 150,000 compounds, 4.3% hits; AID 894, 2007; active = well fitted inhibition curve with a large enough effect, not every such curve was filed as active; inconclusive = small, poorly fitted or top-dose-only effect, or another doubt; inactive = no such curve, though single readings can be large or run the other way; note: % is set by controls: 0 for no effect and ±100 for the full control effect
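20 nM HPGD preincubated 15 min at room temperature with compound in 50 mM Tris-HCl pH 8, 0.01% Tween 20. Started with 1 mM NAD+ and 30 uM prostaglandin E2; NADH fluorescence (360/450 nm) read 5 times over 30-s intervals, last minus first.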
HttQ103 aggreg = qHTS Multiplex Assay to Identify Dual Action Probes in a Cell Model of Huntington: Aggregate Formation (GFP); PC12 HttQ103-GFP aggregates, Acumen cytometry, 40 h; Potency, µM (highest dose often 46.1 µM), without a hit: top-dose activity change, negative = inhibition, actives largely listed as inhibitors; 220,000 compounds, 1.1% hits; note: % is set by controls: 0 for no effect and ±100 for the full control effect; nearly all actives have a fitted effect of over 60% in size
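Huntingtin Q103 exon 1–GFP aggregates in induced PC12 cells (100 nM tebufenozide) were quantified by cytometry from lysates, with compounds dosed in titration.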
HTT ATP protect = qHTS Multiplex Assay to Identify Dual Action Probes in a Cell Model of Huntington: Cytoprotection (ATP) | PC12 HTT-Q103 induced, cytoprotection, ATP luminescence, 40 h | Potency, µM (doses to about 56.4 µM), for the others: cytoprotection (ATP increase), most hits filed as activators | 230,000 compounds, 0.14% hits | AID 1471, 2008; note: % of control where 0% means no effect; nearly all actives have a fitted effect of over 45% in size
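Huntington model: PC12 line, ecdysone-inducible HTTQ103 exon1–GFP, tebufenozide 100 nM. Test articles in a dose series. Endpoint luminescence from cellular ATP.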
ALDH1A1 inh = qHTS Assay for Inhibitors of Aldehyde Dehydrogenase 1 (ALDH1A1); Aldehyde dehydrogenase 1A1 (Homo sapiens), P00352; Purified ALDH1A1, NADH fluorescence, propionaldehyde substrate; Potency, µM (top dose mostly 75.3 µM), for inactives: at the top dose activity, negative = inhibition, usual class: inhibitors; 220,000 compounds, 7.3% hits; active = well fitted inhibition curve with a large enough effect, not every such curve was filed as active; inconclusive = small, poorly fitted or top-dose-only effect, or another doubt; inactive = no such curve, though single readings can be large or run the other way;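 note: plate controls were no enzyme wells and a reference inhibitor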
Target sequence (P00352 whole entry, looked up): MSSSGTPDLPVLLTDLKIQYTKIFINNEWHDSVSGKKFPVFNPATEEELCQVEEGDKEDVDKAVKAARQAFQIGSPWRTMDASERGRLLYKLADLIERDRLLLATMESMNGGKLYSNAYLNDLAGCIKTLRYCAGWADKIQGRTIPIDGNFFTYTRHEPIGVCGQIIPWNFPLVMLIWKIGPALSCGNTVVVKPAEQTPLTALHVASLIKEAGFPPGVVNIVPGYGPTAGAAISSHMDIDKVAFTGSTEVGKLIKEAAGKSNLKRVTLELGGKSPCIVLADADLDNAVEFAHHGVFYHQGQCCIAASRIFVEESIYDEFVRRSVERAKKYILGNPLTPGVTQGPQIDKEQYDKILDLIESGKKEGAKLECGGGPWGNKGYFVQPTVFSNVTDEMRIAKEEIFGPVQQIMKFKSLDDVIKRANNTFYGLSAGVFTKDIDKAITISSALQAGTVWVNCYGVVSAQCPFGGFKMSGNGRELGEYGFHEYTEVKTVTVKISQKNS
LMNA splice mod = qHTS Assay for Modulators of Lamin A Splicing; 200,000 compounds, 0.01% hits; HeLa LMNA splicing GFP/RFP minigene ratio, 48 h; Potency, µM (top dose mostly 46.1 µM), inactives show top-dose ratio change, negative = inhibition, most hits filed as inhibitors; active = well fitted inhibition curve with a large enough effect in the signal ratio, with a control signal flat, not every such curve was filed as active; inconclusive = small, poorly fitted or top-dose-only effect, or effect the other way, or a change in a side signal; the % refers to the signal ratio; note: % is set by controls: 0 for no effect and ±100 for the full control effect
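S3 HeLa stable clones carrying a lamin A-EGFP splicing minigene plus DsRed2 were seeded at 600 cells/well in Opti-MEM with 2% FBS, pin-dosed and incubated 48 h at 37°C. Acumen cytometry (488 nm) gave the GFP/RFP total-intensity ratio.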
KinaseGlo FLuc = Counterscreen for Luciferase (Kinase-Glo TM) Inhibition | Luciferin 4-monooxygenase (Photuris pensylvanica), Q27757 | 200,000 compounds, 0.28% hits | Potency, µM (top dose mostly 38.3 µM), for the others: at the highest dose activity change, negative = inhibition, most hits filed as inhibitors | Kinase-Glo luciferase, ATP luminescence, 8 min; note: % is set by controls: 0 for no effect and ±100 for the full control effect; nearly all actives have a fitted effect of over 60% in size
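Compound is pinned into ATP-containing buffer (10 uM ATP, imidazole pH 7.2, 7 mM MgCl2). Kinase-Glo luciferase reagent is then added. Light output is recorded following an 8-min room-temperature incubation.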
The depositor's hits bear a star; ! = not active in a repeat; [ ] = dose if it differs, or a comment. An excerpt weighted towards active compounds, which were near 9% of everything screened. Unless noted, calls come from the whole dose curve; as a rule, active = well fitted curve in the direction sought with a large enough effect; inconclusive = small, poorly fitted or top-dose-only effect, or another doubt; inactive = no such curve, though single readings can be large; an effect the other way counts as inactive or inconclusive. Potency is the fitted concentration of half-maximal effect.

How did O=C(NCc1cccs1)C1CCC(CNS(=O)(=O)c2cccs2)CC1 (stereo not given) do in these assays?
HPGD block: -8%; HttQ103 aggreg: 14%; HTT ATP protect: 23%[10 µM]; ALDH1A1 inh: 14µM*; LMNA splice mod: 3%; KinaseGlo FLuc: -2%

Results for O=C(c1cccc2ccccc12)N1CCN(c2ccc([N+](=O)[O-])c(N3CCOCC3)c2)CC1 ?
HPGD block: -19%; HttQ103 aggreg: 1%; HTT ATP protect: 2%[10 µM]; ALDH1A1 inh: 10µM*; LMNA splice mod: -14%; KinaseGlo FLuc: 2%

How did Cc1cc(C(F)(F)F)nn1CC(=O)NNC(=S)Nc1ccc(Cl)cc1 do in these assays?
HPGD block: -2%; HttQ103 aggreg: 19%; HTT ATP protect: 13%; ALDH1A1 inh: inconclusive; LMNA splice mod: 6%; KinaseGlo FLuc: -4%

What do the screens show for `Cc1ncc(C[n+]2csc(CCOC(=O)CC34CC5CC(CC(C5)C3)C4)c2C)c(N)n1`?
HPGD block: -1%; HttQ103 aggreg: 6%; HTT ATP protect: 22%[10 µM]; ALDH1A1 inh: inconclusive; LMNA splice mod: -1%; KinaseGlo FLuc: -1%

Results for CCN1CCN(CCCNC(=O)c2cc3sccc3n2CC)CC1 ?
HPGD block: -17%; HttQ103 aggreg: -2%; HTT ATP protect: 19%[10 µM]; ALDH1A1 inh: inconclusive; LMNA splice mod: -1%; KinaseGlo FLuc: 2%

What do the screens show for `CN(C)Cc1ccc(O)c(CN(C)C)n1`?
HPGD block: -5%; HTT ATP protect: -4%[10 µM]; ALDH1A1 inh: -4%[13.5 µM]; KinaseGlo FLuc: -5%[7.66 µM]

What do the screens show for `CCSc1nc2sc3c(c2c(=O)[nH]1)CCCC3`?
HPGD block: -15%; HttQ103 aggreg: -22%; HTT ATP protect: 5%[10 µM]; ALDH1A1 inh: 0%; LMNA splice mod: -3%; KinaseGlo FLuc: 1%

How did CCOc1ccc(N2CCCn3c2nc2c3c(=O)n(CCc3ccccc3)c(=O)n2C)cc1 do in these assays?
HPGD block: inconclusive; HttQ103 aggreg: 6%; HTT ATP protect: -4%[0.074 µM]; ALDH1A1 inh: 11µM*; LMNA splice mod: -1%; KinaseGlo FLuc: -1%

How did COC(=O)c1c(NC(=O)CCNCc2ccco2)sc2c1CCC2 do in these assays?
HttQ103 aggreg: -6%[9.22 µM]; HTT ATP protect: 1%[10 µM]; ALDH1A1 inh: 24µM*

What do the screens show for `CCc1ccc(-n2c(=O)c3c(C)c(C(=O)N(C)C)sc3n(CC(=O)Nc3cc(Cl)ccc3C)c2=O)cc1`?
LMNA splice mod: 3%[46 µM]

How did COc1cccc(CNc2cccc3cccnc23)c1O do in these assays?
HPGD block: 32µM*; HttQ103 aggreg: inconclusive; HTT ATP protect: 8%[1.9 µM]; ALDH1A1 inh: inconclusive; LMNA splice mod: 8%; KinaseGlo FLuc: -3%

How did CCN(CC)S(=O)(=O)c1ccc(-c2nnc(SCc3nnc(-c4ccc(C)cc4)o3)n2CC)cc1 do in these assays?
HPGD block: -6%; HttQ103 aggreg: -18%; HTT ATP protect: -9%; ALDH1A1 inh: inconclusive; LMNA splice mod: -20%; KinaseGlo FLuc: -4%

How did NS(=O)(=O)c1ccc(NC(=O)COC(=O)c2cnc(Cl)c(Cl)c2)cc1 do in these assays?
HttQ103 aggreg: 0%[9.22 µM]; HTT ATP protect: -2%[10 µM]; ALDH1A1 inh: 20µM*

Results for Cn1c(N)c(C(=O)COC(=O)c2ccc(Cl)c(S(=O)(=O)N3CCCCC3)c2)c(=O)n(C)c1=O ?
HPGD block: 16µM*; HttQ103 aggreg: 1%; HTT ATP protect: 9%[0.074 µM]; ALDH1A1 inh: 9%; LMNA splice mod: -9%; KinaseGlo FLuc: 0%

What do the screens show for `CC(=O)Oc1ccc(N2C(=O)C3C4C=CC(CO)(O4)C3C2=O)cc1` (stereo not given)?
HPGD block: 22µM*; HttQ103 aggreg: inconclusive; HTT ATP protect: -22%; ALDH1A1 inh: 0.71µM*; LMNA splice mod: 8%; KinaseGlo FLuc: -2%

Results for O=C(/C=C/c1ccccc1Cl)c1cccnc1 ?
HPGD block: 28µM*; HttQ103 aggreg: -4%; HTT ATP protect: -15%; ALDH1A1 inh: 14µM*; LMNA splice mod: inconclusive; KinaseGlo FLuc: 12%

Results for Cc1c(CBr)[n+](=O)c2c(n1[O-])C(Br)CCC2Br (stereo not given) ?
HttQ103 aggreg: 20%[9.22 µM]; HTT ATP protect: -10%[10 µM]

Assay outcomes (PubChem)
